In the antibiotic and cytotoxicity screens of Wong et al. (2023) one finds cytotoxicity call data, which are given here for 71 compounds.

About 3,300 (8.5%) of roughly 39,000 compounds were called active. Only a selection was taken, and actives are over-represented in it overall.

This assay concerns HepG2. Nature of the assay: cytotoxicity call (relative viability < 0.9). The settings on record: 10 µM.
Regarding `C[C@H]1CN([C@@H](C)CO)S(=O)(=O)c2ccc(C#CCN(C)C)cc2O[C@H]1CN(C)C(=O)c1ccccc1F`, the cytotoxicity call was “inactive”.
For `C=C(C)[C@H]1CC=C(C)CC1`, the cytotoxicity call is “inactive”.
The result for `CCOC(=O)c1c(CNCCN(CC)CC)n(-c2ccccc2)c2cc(Br)c(OC)cc12` reads “active”.
For `C[C@H](CO)N1C[C@H](C)[C@H](CN(C)S(=O)(=O)c2ccccc2)Oc2c(NS(C)(=O)=O)cccc2C1=O`, the cytotoxicity call is “inactive”.
In the case of `COc1ccccc1C#Cc1ccc2c(c1)O[C@H](CN(C)Cc1cccnc1)[C@@H](C)CN([C@H](C)CO)S2(=O)=O` it was “active”; in that of `CNC[C@H]1Oc2ccc(NC(=O)Cn3cnnn3)cc2CC(=O)N([C@H](C)CO)C[C@@H]1C`, “inactive”; in that of `COCC(=O)N(C)C[C@@H]1Oc2cc(-c3ccc(C#N)cc3)ccc2S(=O)(=O)N([C@@H](C)CO)C[C@H]1C`, “inactive”.
The result for `C[C@H]1CN([C@@H](C)CO)C(=O)c2cc(C3=CCCCC3)cnc2O[C@@H]1CN(C)C(=O)CN1CCOCC1` reads “inactive”.
The result for `Cc1noc(C)c1S(=O)(=O)Nc1ccc2c(c1)CC(=O)N([C@@H](C)CO)C[C@@H](C)[C@@H](CN(C)C(=O)Nc1ccc3c(c1)OCO3)O2` reads “inactive”; that for `COc1ccc(S(=O)(=O)N(C)C[C@@H]2Oc3c(NC(=O)Nc4cccc5ccccc45)cccc3C(=O)N([C@@H](C)CO)C[C@H]2C)cc1F`, “inactive”.
Consider `COc1ccc(S(=O)(=O)Nc2ccc3c(c2)C(=O)N([C@@H](C)CO)C[C@@H](C)[C@@H](CN(C)Cc2ccc4c(c2)OCO4)OCCCC[C@@H](C)O3)cc1`, for which the cytotoxicity call was “inactive”.
The result for `O=C(C[C@H]1C=C[C@@H](NS(=O)(=O)c2ccc(F)cc2)[C@@H](CO)O1)NCc1ccc(Cl)c(Cl)c1` reads “inactive”; that for `CNc1cc(=O)n(C)c(=O)n1C`, “inactive”; that for `C[C@H](CO)N1C[C@H](C)[C@H](CN(C)C(=O)Nc2ccc3c(c2)OCO3)Oc2ccc(NC(=O)Nc3ccc(C(F)(F)F)cc3)cc2CC1=O`, “inactive”.
In the case of `C[C@@H]1CN([C@@H](C)CO)C(=O)c2cc(NC(=O)CCC(F)(F)F)ccc2O[C@@H](C)CCCCO[C@H]1CN(C)Cc1ccncc1` it was “inactive”; in that of `C[C@@H]1CN([C@H](C)CO)C(=O)c2cc(NC(=O)Nc3ccc(F)cc3)ccc2O[C@@H](C)CCCCO[C@H]1CN(C)Cc1ccc(C(F)(F)F)cc1`, “active”.
Consider `COc1cc2nc(N3CCN(C(=O)C4CCCO4)CC3)nc(N)c2cc1OC.Cl` (stereo unspecified), for which the cytotoxicity call is “active”.
The result for `C[C@@H]1CCCCO[C@@H](CN(C)Cc2ccc(C(F)(F)F)cc2)[C@@H](C)CN([C@H](C)CO)C(=O)c2cc(NS(=O)(=O)c3ccccc3)ccc2O1` reads “active”; that for `C[C@H](CO)N1C[C@H](C)[C@@H](CN(C)Cc2ccc(Oc3ccccc3)cc2)Oc2ccc(NS(=O)(=O)c3ccc(Cl)cc3)cc2C1=O`, “inactive”; that for `C[C@@H]1CCCCO[C@@H](CN(C)Cc2ccc(C(F)(F)F)cc2)[C@H](C)CN([C@H](C)CO)C(=O)c2cc(NS(=O)(=O)c3ccccc3)ccc2O1`, “inactive”.
In the case of `C[C@H](CO)N1C[C@H](C)[C@@H](CN(C)CC2CCCCC2)Oc2ccc(NC(=O)Nc3cccc4ccccc34)cc2C1=O` it was “inactive”.
Turning to `O=c1[nH]nc(N2CCOCC2)c(=O)[nH]1`, the cytotoxicity call was “inactive”.
`C=C(C)C1CCC2(CO)CCC3(C)C(CCC4C5(C)CCC(O)C(C)(C)C5CCC43C)C12` (stereo unspecified): the cytotoxicity call is “active”.
In the case of `CN(Cc1ccc(/C=C/C(=O)Nc2ccc(-c3cccs3)cc2N)cc1)CC12CC3CC(CC(C3)C1)C2` it was “inactive”; in that of `C[C@@H]1CN([C@H](C)CO)C(=O)c2cc(C#C[C@@H](C)O)cnc2O[C@@H]1CN(C)C(=O)CN1CCOCC1`, “inactive”.
The result for `O=C(C[C@@H]1C[C@H]2c3cc(NS(=O)(=O)c4ccc(F)cc4)ccc3O[C@H]2[C@H](CO)O1)NCc1ccccc1F` reads “inactive”.
The result for `C[C@H](CO)N1C[C@H](C)[C@@H](CN(C)Cc2ccc(C(F)(F)F)cc2)Oc2ccc(NC(=O)Nc3ccc(F)cc3)cc2C1=O` reads “active”; that for `C[C@@H]1CN([C@H](C)CO)C(=O)c2cc(NS(=O)(=O)c3ccc(F)cc3)ccc2O[C@@H]1CN(C)C(=O)Nc1ccc(C(F)(F)F)cc1`, “inactive”; that for `COc1ccc(NC(=O)Nc2ccc3c(c2)C(=O)N([C@@H](C)CO)C[C@H](C)[C@@H](CN(C)C(=O)Nc2cccc4ccccc24)O3)cc1`, “inactive”.
On to `c1ccc([C@@H]2CCC[C@H](c3ccccc3)S2)cc1`, for which the cytotoxicity call was “inactive”.
The result for `C[C@@H]1CN([C@H](C)CO)C(=O)c2cc(NC(=O)Nc3ccccc3)ccc2O[C@@H](C)CCCCO[C@@H]1CN(C)C(=O)NC1CCCCC1` reads “inactive”.
In the case of `COc1ccc2c3c([nH]c2c1)[C@@H](CO)N(CC1CCCC1)C[C@]13CCN(CC1)C(=O)c1ccc(cc1)F` it was “inactive”; in that of `NC[C@@](O)(CS(=O)(=O)O)c1ccc(Cl)cc1`, “inactive”; in that of `C[C@H](CO)N1C[C@H](C)[C@H](CN(C)C(=O)Nc2cccc(Cl)c2Cl)OCc2ccccc2-c2c(n(C)c3ccccc23)C1=O`, “inactive”.
In the case of `C[C@H]1CN([C@@H](C)CO)C(=O)c2cc(NS(=O)(=O)c3ccc(Cl)cc3)ccc2O[C@H]1CN(C)Cc1ccc(Cl)c(Cl)c1` it was “active”; in that of `COc1cc2nccc(Oc3ccc(NC(=O)C4(C(=O)Nc5ccc(F)cc5)CC4)cc3)c2cc1OC`, “inactive”.
`O=C(NN=Cc1ccc([N+](=O)[O-])o1)c1ccc(O)cc1`: the cytotoxicity call is “active”.
Consider `C[C@H](CO)N1C[C@H](C)[C@@H](CN(C)C(=O)Cc2ccccc2)OCCCC[C@H](C)Oc2ccc(NC(=O)NC3CCCCC3)cc2C1=O`, for which the cytotoxicity call was “inactive”.
The result for `C[C@@H]1CN([C@@H](C)CO)C(=O)c2cc(NC(=O)Nc3ccc4c(c3)OCO4)ccc2O[C@@H](C)CCCCO[C@@H]1CN(C)C(=O)Cc1ccccc1` reads “inactive”; that for `CCO[C@H]1OC(C(=O)N2CCN(Cc3ccc4c(c3)OCO4)CC2)=C[C@@H](c2ccc(C(F)(F)F)cc2)[C@@H]1CCCOC(=O)NCCCCCC(=O)NO`, “inactive”; that for `CCC(=O)N1Cc2cc(C(=O)Nc3nccs3)nc(-c3cccc(-c4ccccc4OC)c3)c2[C@H]1CCO`, “inactive”.
In the case of `C[C@@H]1CCCCO[C@@H](CN(C)C(=O)CCC(F)(F)F)[C@H](C)CN([C@H](C)CO)C(=O)c2cc(NS(=O)(=O)c3cccs3)ccc2O1` it was “inactive”.
In the case of `C[C@H](CO)N1C[C@H](C)[C@H](CN(C)C(=O)Nc2ccccc2)Oc2ncc(-c3cccc(C(F)(F)F)c3)cc2C1=O` it was “inactive”; in that of `C[C@H](CO)N1C[C@H](C)[C@@H](CN(C)Cc2ccc(C(F)(F)F)cc2)Oc2c(NC(=O)Nc3ccc(C(F)(F)F)cc3)cccc2C1=O`, “inactive”.
In the case of `C[C@@H]1CN([C@@H](C)CO)C(=O)Cc2cc(NS(=O)(=O)c3ccccc3)ccc2O[C@H]1CN(C)Cc1ccc(Cl)c(Cl)c1`, the cytotoxicity call was “active”.
As for `C[C@H](CO)N1C[C@H](C)[C@H](CN(C)Cc2ccc(C(F)(F)F)cc2)Oc2ccc(NS(=O)(=O)c3ccc(Cl)cc3)cc2C1=O`, the cytotoxicity call is “active”.
The result for `C[C@@H]1CN([C@H](C)CO)S(=O)(=O)c2ccc(C#CCC3CCCC3)cc2O[C@H]1CN(C)C(=O)c1cnccn1` reads “inactive”; that for `O=C1CN(S(=O)(=O)Cc2ccccc2)C[C@@H]2[C@H](c3ccc(C#Cc4ccc(F)cc4)cc3)[C@@H](CO)N12`, “inactive”; that for `C[C@H](CO)N1C[C@H](C)[C@H](CN(C)Cc2ccccc2)Oc2ccc(NC(=O)Cn3cnnn3)cc2CC1=O`, “inactive”.
In the case of `Cc1noc(C)c1NC(=O)Nc1ccc2c(c1)C(=O)N([C@H](C)CO)C[C@H](C)[C@@H](CN(C)S(=O)(=O)c1ccc(Cl)cc1)OCCCC[C@H](C)O2` it was “inactive”; in that of `COc1ccc(S(=O)(=O)Nc2ccc3c(c2)C(=O)N([C@H](C)CO)C[C@@H](C)[C@@H](CN(C)Cc2ccc(Oc4ccccc4)cc2)O3)cc1`, “inactive”.
The result for `COc1ccc(NC(=O)Nc2ccc3c(c2)C(=O)N([C@@H](C)CO)C[C@H](C)[C@@H](CN(C)CC2CCCCC2)OCCCC[C@H](C)O3)cc1` reads “inactive”; that for `C[C@@H]1CCCCO[C@H](CN(C)Cc2ccc(C(F)(F)F)cc2)[C@@H](C)CN([C@H](C)CO)C(=O)c2cc(NC(=O)Nc3ccc(F)cc3)ccc2O1`, “inactive”; that for `COc1ccc(S(=O)(=O)N(C)C[C@H]2OCCCC[C@@H](C)Oc3ccc(NC(=O)CCCCCC(=O)Nc4ccccc4N)cc3C(=O)N([C@H](C)CO)C[C@H]2C)cc1`, “inactive”.
On to `Cc1ccc(S(=O)(=O)Nc2ccc3c(c2)C(=O)N([C@@H](C)CO)C[C@@H](C)[C@H](CN(C)Cc2ccc4c(c2)OCO4)OCCCC[C@@H](C)O3)cc1`, for which the cytotoxicity call is “inactive”.
As to `O=C(N[C@H]1CC[C@H](CCNS(=O)(=O)c2ccccc2)O[C@@H]1CO)c1cnccn1`, the cytotoxicity call was “inactive”.
In the case of `CCCCCCCCCCCCCCCCCC(=O)NCCCCOn1c(CCCC)nc2c(N)nc3ccccc3c21` it was “inactive”; in that of `Cc1ccc(S(=O)(=O)N(C)C[C@@H]2OCCCC[C@H](C)Oc3ccc(NC(=O)CCC(F)(F)F)cc3C(=O)N([C@H](C)CO)C[C@H]2C)cc1`, “inactive”; in that of `COc1ccc(CN(C)C[C@H]2OCCCC[C@@H](C)Oc3ccc(NS(=O)(=O)c4ccc(OC)cc4)cc3C(=O)N([C@@H](C)CO)C[C@@H]2C)cc1`, “inactive”.
`C[C@H](CO)N1C[C@H](C)[C@H](CN(C)Cc2cccc(C(F)(F)F)c2)Oc2ncc(-c3ccccc3)cc2C1=O`: the cytotoxicity call is “inactive”.
In the case of `COc1cccc(S(=O)(=O)N2C[C@H](O)COC[C@H]3O[C@H](CC(=O)NCCCN4CCOCC4)CC[C@@H]32)c1` it was “inactive”; in that of `COCC#Cc1ccc2c(c1)O[C@@H](CN(C)C(=O)CN(C)C)[C@H](C)CN([C@H](C)CO)S2(=O)=O`, “inactive”.
The result for `C[C@H](CO)N1C[C@H](C)[C@@H](CN(C)Cc2ccc(Cl)c(Cl)c2)Oc2ccc(NC(=O)Nc3ccc(F)cc3)cc2C1=O` reads “inactive”; that for `C[C@H](CO)N1C[C@H](C)[C@H](CN(C)Cc2ccc(Cl)c(Cl)c2)Oc2ccc(NC(=O)Nc3ccccc3)cc2CC1=O`, “active”; that for `C[C@@H]1CCCCO[C@H](CN(C)CC2CCCCC2)[C@H](C)CN([C@H](C)CO)C(=O)c2cc(NS(=O)(=O)c3ccc(Cl)cc3)ccc2O1`, “inactive”.
The result for `CO[C@H](C(=O)[C@@H](O)[C@@H](C)O)[C@H]1Cc2cc3cc(O[C@H]4C[C@@H](O[C@H]5C[C@@H](O)[C@@H](O)[C@@H](C)O5)[C@@H](O)[C@@H](C)O4)c(C)c(O)c3c(O)c2C(=O)[C@@H]1O[C@H]1C[C@@H](O[C@H]2C[C@@H](O[C@H]3C[C@@](C)(O)[C@@H](O)[C@@H](C)O3)[C@@H](O)[C@@H](C)O2)[C@@H](O)[C@@H](C)O1` reads “active”.
For the compound `NCc1ccc(Br)s1`, the cytotoxicity call was “inactive”.
The result for `C[C@H](CO)N1C[C@H](C)[C@H](CN(C)C(=O)C2CCCCC2)OCCCC[C@H](C)Oc2ccc(NS(=O)(=O)c3ccccc3)cc2C1=O` reads “inactive”.
The result for `Cc1ccc(S(=O)(=O)Nc2ccc3c(c2)C(=O)N([C@@H](C)CO)C[C@H](C)[C@@H](CN(C)Cc2ccc(C(F)(F)F)cc2)O3)cc1` reads “inactive”.
As to `O=C(C1=C[C@H](c2csc3ccccc23)C[C@H](OCc2ccc(CO)cc2)O1)N1CCN(Cc2ccc3c(c2)OCO3)CC1`, the cytotoxicity call is “inactive”.
In the case of `C[C@H]1CCCCO[C@@H](CN(C)CC2CCCCC2)[C@@H](C)CN([C@@H](C)CO)C(=O)c2cc(NC(=O)Nc3ccc4c(c3)OCO4)ccc2O1`, the cytotoxicity call was “active”.
